In experiment [1] the test system is PRMT1 (protein arginine N-methyltransferase 1). The experiment in a line: small molecules binding arginine methyltransferase PRMT1 – biochemical, small-molecule microarray, 635 nm fluorescence, primary screen (AID 1088).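 Also: binding of Prmt1 protein to compounds spotted on small-molecule microarray slides.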 The conditions noted are these: higher = more signal.
A short description of experiment [2]: growth effects on S. cerevisiae YJM789 – YJM789 clinical isolate, OD600, 24 h, basal, primary screen (AID 1089).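 Also: growth of clinical yeast isolate S. cerevisiae YJM 789 seeded 1000 cells per well; test concentration not given here.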 The conditions noted are these: higher = more signal, called active from +8 up or from −8 down.
A short description of experiment [3]: S. pombe growth modifiers, basal conditions – strain 972, OD600, 24 h, no modulator, primary screen (AID 1090).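 Also: basal condition with compound alone and no growth modifier present; test concentration not given here.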 The conditions noted are these: S. pombe 972 growth, higher = more signal, called active from +8 up or from −8 down.
Experiment [4] is described as follows: budding yeast growth modifiers under rapamycin – strain BY4716, OD600, 96 h, primary screen (AID 1091). Also: test concentration not given here. To be noted: S. cerevisiae BY4716 + rapamycin, higher = more signal, called active from +8 up or from −8 down.
In experiment [5] the target is Torsin-1A-interacting protein 2 (Homo sapiens) (UniProt Q8NFQ8). The experiment in a line: small molecules binding lysate-expressed LULL1 – cell lysate, human LULL1 lysate, 635/667 nm fluorescence, primary screen (AID 1092).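 Also: probe is lysate of COS7 cells overexpressing human LULL1; score merges per-feature 667 nm fluorescence with signal-to-noise.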 To be noted: small-molecule microarray, hLULL1 lysate binding, 635 nm fluorescence; higher = more signal.
The nature of experiment [6]: optical density change of DRC41 E. coli – strain DRC41, OD650, 24 h, E. coli filamentation project, primary screen (AID 1093).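 Also: MC1000 strain lacking acrAB efflux and sulA so SOS filamentation is blocked; test concentration not given here.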 The conditions noted are these: E. coli DRC41 growth, higher = more signal, called active from +8 up or from −8 down.
The nature of experiment [7]: probe aLefty2 binding to arrayed compounds – biochemical, biotinylated probe, 635/667 nm fluorescence, primary screen (AID 1094).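 Also: score merges spot fluorescence near 667 nm with spot signal-to-noise ratio.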 To be noted: small-molecule microarray, higher = more signal.
The subject of experiment [8] is Noggin (protein binding on small-molecule microarray). Put plainly: small molecules binding Noggin protein – biochemical, 635/667 nm fluorescence, primary screen (AID 1095).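 Also: score merges 667 nm feature fluorescence with signal to noise over triplicate slides.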 The conditions noted are these: 635 nm fluorescence, higher = more signal.
For experiment [9], the target named is Neurogenic locus notch homolog protein 3 (Homo sapiens) (UniProt Q9UM47). The experiment in a line: small molecules binding NOTCH3 protein – biochemical, 635/667 nm fluorescence, primary screen (AID 1096). The conditions noted are these: small-molecule microarray, 635 nm fluorescence, higher = more signal.
Experiment [10] is described as follows: probe aEGFR binding to arrayed compounds – biochemical, biotinylated probe, 635/667 nm fluorescence, primary screen (AID 1097).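 Also: probe is a biotinylated anti-EGFR antibody binding compounds printed on slides; score combines fluorescence near 667 nm and signal to noise of each spot.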 The conditions noted are these: small-molecule microarray, higher = more signal.
Experiment [11] relates to Plasmodium falciparum Sir2 (PF13_0152, Sir2A). Put plainly: Plasmodium falciparum Sir2A binding compounds – biochemical, small-molecule microarray, 635 nm fluorescence, primary screen (AID 1098).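 Also: score merges spot fluorescence intensity with its signal-to-noise ratio.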 To be noted: fluorescence 635 nm, higher = more signal.
A short description of experiment [12]: probe aDKK1 binding to arrayed compounds – biochemical, biotinylated probe, 635/667 nm fluorescence, primary screen (AID 1099).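 Also: score merges 667nm spot fluorescence with signal to noise across triplicate slides; reference of the scale not given here.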 To be noted: small-molecule microarray, higher = more signal.
Experiment [13] can be described thus: probe aCHRDL2 binding to arrayed compounds – biochemical, biotinylated probe, 635/667 nm fluorescence, primary screen (AID 1100). The conditions noted are these: small-molecule microarray, higher = more signal.
A short description of experiment [14]: change in splice reporter luminescence, either direction, cell-based, HEK293, spliceosome inhibition project, primary screen (AID 1101).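 Also: HEK293 cells carrying a splicing-competent luciferase reporter gene; test concentration not given here.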 The conditions noted are these: HEK293 splicing luciferase reporter, 24 h, higher = more signal, called active from +8 up or from −8 down.
Experiment [15] deals with Fibroblast growth factor 10 (Homo sapiens) (UniProt O15520). Put plainly: compounds binding fibroblast growth factor 10 – biochemical, small-molecule microarray, 635 nm fluorescence, primary screen (AID 1102). The conditions noted are these: FGF10 binding, fluorescence 635 nm, higher = more signal.
Experiment [16] relates to glycogen synthase kinase-3 (GSK3A per assay name; protocol says GSK3B). Put plainly: compounds binding glycogen synthase kinase-3 – biochemical, small-molecule microarray, 635 nm fluorescence, GSK3A, primary screen (AID 1103). Also: the record names both GSK3A and GSK3B. To be noted: fluorescence 635 nm, higher = more signal.
Experiment [17] deals with Epidermal growth factor receptor (Homo sapiens) (UniProt P00533). Put plainly: compounds binding epidermal growth factor receptor – biochemical, small-molecule microarray, 635 nm fluorescence, primary screen (AID 1104).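 Also: score merges 667 nm emission intensity with spot signal to noise over triplicate slides.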 To be noted: EGFR binding, higher = more signal.
Experiment [18] deals with Follistatin-related protein 3 (Homo sapiens) (UniProt O95633). The experiment in a line: compounds binding follistatin-related protein 3 – biochemical, small-molecule microarray, 635 nm fluorescence, primary screen (AID 1105).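 Also: score merges emission near 667 nm and signal to noise per printed spot across three slides.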 The conditions noted are these: FSTL3 binding, higher = more signal.
In experiment [19] the target is Dickkopf-related protein 1 (Homo sapiens) (UniProt O94907). Put plainly: small molecules binding DKK1 protein – biochemical, small-molecule microarray, 635 nm fluorescence scan, primary screen (AID 1106).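 Also: score merges emission near 667 nm with signal to noise over three replicate slides.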 The conditions noted are these: higher = more signal.
Experiment [20] deals with Inhibin beta A chain (activin A). Put plainly: small molecules binding activin A – biochemical, small-molecule microarray, 635 nm fluorescence scan, primary screen (AID 1107).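 Also: mouse activin A protein probed at 4.33 µg/mL on printed slides; score merges bound-protein fluorescence near 667 nm with spot signal-to-noise.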 To be noted: INHBA, higher = more signal.

Each structure is given as a SMILES string. Active and inactive are the calls of the source.

Sequence of Neurogenic locus notch homolog protein 3 (Homo sapiens) (Q9UM47 whole entry, looked up): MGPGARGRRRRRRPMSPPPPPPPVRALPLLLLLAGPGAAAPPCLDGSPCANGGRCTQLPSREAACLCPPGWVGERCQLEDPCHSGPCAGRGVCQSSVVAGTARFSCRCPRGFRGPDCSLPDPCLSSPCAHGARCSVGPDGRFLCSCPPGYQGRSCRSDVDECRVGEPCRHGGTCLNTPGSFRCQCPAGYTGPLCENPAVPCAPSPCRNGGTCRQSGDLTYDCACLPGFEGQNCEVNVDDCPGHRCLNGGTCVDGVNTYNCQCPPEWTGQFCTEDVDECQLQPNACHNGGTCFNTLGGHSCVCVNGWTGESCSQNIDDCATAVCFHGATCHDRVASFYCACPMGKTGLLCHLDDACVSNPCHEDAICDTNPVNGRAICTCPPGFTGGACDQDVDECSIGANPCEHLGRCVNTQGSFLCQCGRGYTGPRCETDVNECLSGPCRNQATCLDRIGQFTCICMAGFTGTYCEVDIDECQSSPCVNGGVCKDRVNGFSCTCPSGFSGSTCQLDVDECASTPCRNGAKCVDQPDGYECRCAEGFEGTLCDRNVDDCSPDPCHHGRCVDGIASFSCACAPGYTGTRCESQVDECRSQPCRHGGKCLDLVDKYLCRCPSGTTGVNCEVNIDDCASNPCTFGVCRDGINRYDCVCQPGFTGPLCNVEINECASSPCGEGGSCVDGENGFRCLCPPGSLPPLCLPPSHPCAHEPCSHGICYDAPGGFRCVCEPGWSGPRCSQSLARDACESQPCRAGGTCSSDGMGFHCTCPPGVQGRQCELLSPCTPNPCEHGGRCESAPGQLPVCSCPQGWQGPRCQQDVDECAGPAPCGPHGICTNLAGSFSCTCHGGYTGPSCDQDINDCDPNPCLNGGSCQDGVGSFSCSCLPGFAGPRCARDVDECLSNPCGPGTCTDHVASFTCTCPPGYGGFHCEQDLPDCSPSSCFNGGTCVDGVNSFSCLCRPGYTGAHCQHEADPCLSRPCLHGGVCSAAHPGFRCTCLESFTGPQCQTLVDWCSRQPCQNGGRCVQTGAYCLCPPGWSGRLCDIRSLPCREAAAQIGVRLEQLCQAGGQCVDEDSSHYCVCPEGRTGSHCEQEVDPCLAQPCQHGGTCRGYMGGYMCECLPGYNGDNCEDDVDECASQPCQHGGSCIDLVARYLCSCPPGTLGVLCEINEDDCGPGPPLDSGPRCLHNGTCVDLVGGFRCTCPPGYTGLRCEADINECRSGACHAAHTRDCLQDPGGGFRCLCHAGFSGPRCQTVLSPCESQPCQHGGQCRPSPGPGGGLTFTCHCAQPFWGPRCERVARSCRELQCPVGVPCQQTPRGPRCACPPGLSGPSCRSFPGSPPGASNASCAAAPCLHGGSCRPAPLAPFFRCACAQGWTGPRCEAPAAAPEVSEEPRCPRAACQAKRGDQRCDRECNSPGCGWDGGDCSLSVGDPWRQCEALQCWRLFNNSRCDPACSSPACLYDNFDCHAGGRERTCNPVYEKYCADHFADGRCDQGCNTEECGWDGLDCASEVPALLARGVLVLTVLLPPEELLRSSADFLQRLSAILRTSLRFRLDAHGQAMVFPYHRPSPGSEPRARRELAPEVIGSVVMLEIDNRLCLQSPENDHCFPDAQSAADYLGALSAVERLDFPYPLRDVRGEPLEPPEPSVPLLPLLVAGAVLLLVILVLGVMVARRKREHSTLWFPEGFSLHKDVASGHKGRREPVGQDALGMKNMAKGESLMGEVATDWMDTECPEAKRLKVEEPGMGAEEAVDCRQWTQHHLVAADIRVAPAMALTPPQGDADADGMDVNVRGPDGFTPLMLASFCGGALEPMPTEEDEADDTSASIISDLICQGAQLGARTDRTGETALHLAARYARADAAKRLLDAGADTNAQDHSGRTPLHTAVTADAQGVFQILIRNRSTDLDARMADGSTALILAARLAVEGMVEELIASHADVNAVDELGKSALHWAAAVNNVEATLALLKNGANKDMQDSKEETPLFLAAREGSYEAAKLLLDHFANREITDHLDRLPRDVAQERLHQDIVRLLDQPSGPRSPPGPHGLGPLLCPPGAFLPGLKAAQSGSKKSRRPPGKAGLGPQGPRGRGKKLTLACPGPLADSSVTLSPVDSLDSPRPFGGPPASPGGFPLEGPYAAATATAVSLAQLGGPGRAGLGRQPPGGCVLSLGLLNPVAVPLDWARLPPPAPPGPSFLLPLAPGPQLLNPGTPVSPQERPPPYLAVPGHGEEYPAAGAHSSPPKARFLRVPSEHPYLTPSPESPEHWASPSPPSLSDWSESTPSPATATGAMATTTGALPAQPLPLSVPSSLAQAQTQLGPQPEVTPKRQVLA
Sequence of Follistatin-related protein 3 (Homo sapiens) (O95633 whole entry, looked up): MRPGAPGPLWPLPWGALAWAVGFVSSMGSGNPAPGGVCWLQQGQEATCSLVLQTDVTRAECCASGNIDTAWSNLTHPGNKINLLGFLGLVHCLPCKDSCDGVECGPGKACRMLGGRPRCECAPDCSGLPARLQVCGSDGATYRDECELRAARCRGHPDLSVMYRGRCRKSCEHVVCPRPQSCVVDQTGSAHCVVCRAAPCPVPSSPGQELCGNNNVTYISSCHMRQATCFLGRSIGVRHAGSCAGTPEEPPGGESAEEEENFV
Sequence of Torsin-1A-interacting protein 2 (Homo sapiens) (Q8NFQ8 whole entry, looked up): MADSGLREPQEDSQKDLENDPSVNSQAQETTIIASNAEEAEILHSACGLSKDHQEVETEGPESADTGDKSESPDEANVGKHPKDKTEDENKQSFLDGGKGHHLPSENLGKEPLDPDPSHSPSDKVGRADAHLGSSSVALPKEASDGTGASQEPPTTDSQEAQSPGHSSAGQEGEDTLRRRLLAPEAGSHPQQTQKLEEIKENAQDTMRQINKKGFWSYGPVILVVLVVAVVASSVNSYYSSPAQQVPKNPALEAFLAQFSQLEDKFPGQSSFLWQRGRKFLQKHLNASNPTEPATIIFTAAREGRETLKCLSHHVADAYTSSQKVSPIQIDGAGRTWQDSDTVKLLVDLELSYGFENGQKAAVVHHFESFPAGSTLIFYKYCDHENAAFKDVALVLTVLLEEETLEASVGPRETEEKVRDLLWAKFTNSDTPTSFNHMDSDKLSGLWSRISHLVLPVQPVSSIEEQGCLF
Sequence of Fibroblast growth factor 10 (Homo sapiens) (O15520 whole entry, looked up): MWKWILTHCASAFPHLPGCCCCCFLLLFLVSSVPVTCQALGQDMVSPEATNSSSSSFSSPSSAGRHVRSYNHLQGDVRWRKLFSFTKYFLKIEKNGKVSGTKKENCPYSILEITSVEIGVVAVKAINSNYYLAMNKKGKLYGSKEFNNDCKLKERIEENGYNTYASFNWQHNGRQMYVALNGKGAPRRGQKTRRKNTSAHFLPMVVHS
Sequence of Epidermal growth factor receptor (Homo sapiens) (P00533 whole entry, looked up): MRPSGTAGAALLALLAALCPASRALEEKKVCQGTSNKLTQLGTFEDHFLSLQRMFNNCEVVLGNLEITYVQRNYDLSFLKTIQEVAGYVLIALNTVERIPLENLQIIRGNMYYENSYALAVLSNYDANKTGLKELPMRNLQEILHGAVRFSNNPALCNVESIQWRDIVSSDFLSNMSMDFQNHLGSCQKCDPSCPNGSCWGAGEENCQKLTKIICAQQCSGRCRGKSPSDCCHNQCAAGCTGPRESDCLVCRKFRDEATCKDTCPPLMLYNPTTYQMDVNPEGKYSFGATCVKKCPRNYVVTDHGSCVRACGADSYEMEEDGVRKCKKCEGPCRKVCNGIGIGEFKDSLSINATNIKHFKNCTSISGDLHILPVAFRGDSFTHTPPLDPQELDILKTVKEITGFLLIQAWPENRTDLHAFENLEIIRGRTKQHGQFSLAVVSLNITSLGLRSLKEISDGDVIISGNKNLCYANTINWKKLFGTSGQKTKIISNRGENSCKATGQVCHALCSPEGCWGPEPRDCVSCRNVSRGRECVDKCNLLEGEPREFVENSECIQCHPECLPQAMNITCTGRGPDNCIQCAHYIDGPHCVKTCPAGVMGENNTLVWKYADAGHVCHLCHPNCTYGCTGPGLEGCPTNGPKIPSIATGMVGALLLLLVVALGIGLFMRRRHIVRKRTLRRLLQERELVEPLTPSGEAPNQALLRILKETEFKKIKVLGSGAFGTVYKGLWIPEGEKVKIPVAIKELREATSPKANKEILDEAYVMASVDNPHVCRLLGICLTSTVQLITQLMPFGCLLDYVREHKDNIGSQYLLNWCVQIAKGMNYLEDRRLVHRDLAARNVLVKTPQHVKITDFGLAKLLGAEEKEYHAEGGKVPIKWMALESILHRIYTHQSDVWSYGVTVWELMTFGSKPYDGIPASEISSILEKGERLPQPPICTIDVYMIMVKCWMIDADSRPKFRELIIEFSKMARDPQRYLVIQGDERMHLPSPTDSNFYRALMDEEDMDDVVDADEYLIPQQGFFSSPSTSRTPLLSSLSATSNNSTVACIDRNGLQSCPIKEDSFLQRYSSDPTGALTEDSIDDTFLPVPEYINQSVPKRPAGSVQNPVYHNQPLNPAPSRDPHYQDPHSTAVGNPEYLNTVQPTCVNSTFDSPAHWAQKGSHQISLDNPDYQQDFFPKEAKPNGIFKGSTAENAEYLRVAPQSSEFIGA
Sequence of Dickkopf-related protein 1 (Homo sapiens) (O94907 whole entry, looked up): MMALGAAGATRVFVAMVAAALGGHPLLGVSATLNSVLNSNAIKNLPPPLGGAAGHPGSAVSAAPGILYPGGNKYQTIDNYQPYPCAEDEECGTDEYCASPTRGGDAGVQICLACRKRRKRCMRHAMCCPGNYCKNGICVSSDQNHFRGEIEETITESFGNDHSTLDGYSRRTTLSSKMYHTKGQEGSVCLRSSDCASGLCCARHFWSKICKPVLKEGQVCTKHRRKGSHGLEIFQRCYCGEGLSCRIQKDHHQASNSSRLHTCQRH

As for `C=C[C@H](OC)[C@@H](OC(=O)Nc1ccc(SC)cc1)c1ccc(O)c(F)c1`, the composite z-score in experiment [1] was 1.22; in experiment [5], 2.96; in [7], -0.0174; in [8], -0.0413; in [9], 0.134; in experiment [10], -0.12. Moreover, the composite z-score in experiment [11] was 1.03; in [12], -0.145; in experiment [13], 0.0453; in experiment [15], 1.01; in [16] it was 0.0309; in experiment [17], -0.133. In addition, the values for the composite z-score in experiment [18], in experiment [19] and in experiment [20] were 0.264, -0.39 and -0.433, respectively. Moreover, the z-score in experiment [2] is -1.83 (inactive); in experiment [3] it was -1.68 (inactive); in experiment [4] it was 0.887 (inactive); in experiment [6] it was 1.48 (inactive); in experiment [14], -1.97 (inactive).

`O=C(N1CCCCC1)[C@@]1(CCS(=O)(=O)c2ccccc2)N=C(c2ccc(OCCCO)cc2)O[C@H]1c1ccccc1`: the composite z-score in [1] is 1.24; in experiment [5], 3.63; in experiment [7] it was 0.0971; in [8], 0.688; in experiment [9] it was 1.12; in [10] it was -0.0828. For the same molecule, the composite z-score in experiment [11] is 0.332; in [12], 0.653; in experiment [13], 0.896; in experiment [15], 1.27; in experiment [16], 0.811; in experiment [17] it was -0.162. In addition, the composite z-score in [18] is 0.598; in [19] it was -0.42; in experiment [20], 0.356. Moreover, the z-score was -0.418 (inactive) in experiment [2]; -0.938 (inactive) in experiment [3]; 30.4 (active) in experiment [4]; 0.943 (inactive) in experiment [6]; -0.372 (inactive) in experiment [14].

On to `C[N+](C)(C)CCCC[C@@H]1NC(=O)[C@H]2C[C@@H](C(=O)NCc3ccc(F)cc3)[C@@H](c3cccc(OCCO)c3)N2C1=O`, for which the composite z-score is 1.47 in [1]; 0.823 in experiment [5]; -0.166 in [7]; 1.62 in experiment [8]; 0.716 in experiment [9]; -0.118 in experiment [10]. The composite z-score turned out to be 0.459 in experiment [11]; 0.0243 in experiment [12]; 0.479 in experiment [13]; 0.988 in [15]; 0.519 in [16]; 0.139 in experiment [17]. Further, the results for the composite z-score in [18], in [19] and in experiment [20] were 0.954, 0.885 and -0.7, respectively. In addition, the z-score in [2] is -1.69 (inactive); in experiment [3], -1.62 (inactive); in [4], -0.736 (inactive); in experiment [6], 0.973 (inactive); in [14] it was -0.178 (inactive).

With `CC(C)(C)OC(=O)CC[C@]1(C(=O)N2CCCCC2)N=C(c2ccc(OCCCO)cc2)O[C@H]1c1ccccc1`, the composite z-score in experiment [1] is 1.54; in experiment [5] it was 3.48; in experiment [7], 0.0224; in experiment [8] it was 1.04; in [9], 1.15; in experiment [10], -0.084. Besides, the composite z-score in [11] stood at 1.73; in experiment [12], 0.464; in [13], 0.56; in experiment [15], 1.2; in experiment [16] it was 1.29; in [17], 0.494. For the same molecule, the composite z-score came to 1.37 in experiment [18], 0.691 in [19] and 0.556 in experiment [20]. For the same molecule, the z-score was -4.57 (inactive) in experiment [2]; -3.11 (inactive) in experiment [3]; -1.07 (inactive) in experiment [4]; 0.726 (inactive) in experiment [6]; -0.767 (inactive) in [14].

Consider `CC(=O)NCCCC[C@@H]1NC(=O)[C@H]2C[C@@H](C(=O)NCCCCCCN(C)C)[C@@H](c3cccc(OCCO)c3)N2C1=O`, for which the composite z-score came out at 1.53 in experiment [1]; 3.07 in experiment [5]; 0.536 in experiment [7]; 1.87 in experiment [8]; 1.02 in experiment [9]; 0.539 in [10]. Moreover, the composite z-score in [11] amounted to 1.5; in [12] it was 0.822; in experiment [13], 0.649; in experiment [15] it was 1.39; in experiment [16] it was 1.36; in experiment [17] it was 1.64. Also, the composite z-score in experiment [18] turned out to be 1.1; in experiment [19] it was 1.77; in experiment [20], 0.298. Further, the z-score was -1.05 (inactive) in experiment [2]; -0.36 (inactive) in experiment [3]; -0.391 (inactive) in experiment [4]; 0.0161 (inactive) in experiment [6]; 0.567 (inactive) in [14].

The record behind these values is PubChem BioAssay.
